Records with an inconclusive call do not appear. Unmarked numbers belong to inactive results. Active and inactive are the calls of the source. The call rests on the fitted dose curve; in most records, active means well fitted activation curve with a large enough effect; inconclusive means small, poorly fitted or top-dose-only effect, or another doubt; inactive means no such curve, though single readings can be large or run the other way.
Molecular target: Rap guanine nucleotide exchange factor 3 (Homo sapiens) (UniProt O95398)
Experiment: Counterscreen qHTS for agonist of cAMP-regulated guanine nucleotide exchange factor 3 (EPAC1) (AID 1645889); further: nearly all actives have a fitted effect of over 40% in size; on activation: % of control where 0% means no effect
Conditions: EPAC1 Rap1B-BODIPY-GDP exchange, fluorescence; series mostly up to 154 µM; activation: at the top concentration
Method in brief: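 Measured: fluorescence of BODIPY-GDP bound to Rap1B, which falls as exchange proceeds. Conditions include 50 uM competing GDP, 5 and 30 min reads, and a later cAMP challenge for antagonist detection.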
Potency means the concentration at half of the fitted maximal effect.

SMILES	activation	Potency
COc1cc2ccccc2cc1C(=O)NC(=S)Nc1cccc(C(=O)O)c1	7.44% [at 30.8 µM]	–
NC(N)=N/N=C/c1ccc(OCc2ccc(Cl)cc2Cl)cc1	27.4% [at 30.8 µM]	–
CCOC(=O)c1cc(-c2ccc(/C=C3/C(=O)N(c4ccc(C(=O)O)cc4)N=C3C)o2)ccc1Cl	13%	–
COc1ccc(CCn2c(O)cc3nn(-c4nc5ccccc5s4)c(=O)c-3c2C)cc1	17.1%	–
CCOc1ccc(/C=C2\SC(=S)N(NS(=O)(=O)c3ccccc3)C2=O)cc1OC	6.46%	–
Cn1c(SCC(=O)Nc2cccc(C(=O)O)c2)nnc1-c1cc2cc(Br)ccc2o1	9.81%	–
Cc1cc(Br)cn2c(Cc3ccsc3)c(-c3ccco3)nc12	27.6% [at 30.8 µM]	–
CC1(C)CC2CC(C)(CN2C(=O)c2cc(-c3ccccc3O)on2)C1 (stereo not given)	17.1% [at 30.8 µM]	–
CCc1ccc(N=C2NC(=O)/C(=C/c3ccc(OCC(=O)O)cc3)S2)cc1	14.2% [at 30.8 µM]	–
O=[N+]([O-])c1ccc(NS(=O)(=O)c2ccccc2)c(Cl)c1	12%	–
CCOc1cc(/C=C2\SC(=Nc3ccc(CC)cc3)NC2=O)ccc1OCC(=O)O	-3.03%	–
COc1ccc(C(=O)NCCn2cc(SCC(=O)NCCc3ccc(OC)c(OC)c3)c3ccccc32)cc1	15.6%	–
COc1ccc(C(=O)c2ccc(Br)cc2)c(OC)c1OC	12.7%	–
CNc1ccc(/C=C(\CCC(=O)O)c2nc3ccccc3s2)cc1[N+](=O)[O-]	19.8% [at 30.8 µM]	–
Cc1ccc(NS(=O)(=O)c2cccc3cccnc23)c(Cl)c1	21.9%	–
CN(C)c1ccc(/C=C(/C(=O)c2ccc(Cl)cc2Cl)n2cncn2)cc1	–	70.8 µM (active)
COc1cc(/C=C2\SC(=Nc3ccccc3)N(CCc3c[nH]c4ccccc34)C2=O)ccc1OC(C)C(=O)O (stereo not given)	14.7%	–
CCOC(=O)c1c(CSc2ccccc2)n(C)c2cc(Br)c(OCC(O)CNC(CO)(CO)CO)cc12 (stereo not given)	6.19%	–
CC1(Cc2cc(Cl)ccc2C(F)(F)F)C(=O)Nc2c(Cl)cccc21 (stereo not given)	15%	–
CC(/C=C1\SC(=S)N(c2ccc(C(=O)O)cc2)C1=O)=C\c1ccccc1	18.6% [at 30.8 µM]	–
O=c1oc2c3c(ccc2c2ccccc12)OCN(Cc1cccc(Cl)c1)C3	55.1%	–
O=C(O)CC/C(=C\c1cccc(NC(=O)c2ccccc2Cl)c1)c1nc2ccccc2s1	14.9%	–
O=C(O)CC/C(=C\c1ccc(N2CCCC2)c([N+](=O)[O-])c1)c1nc2ccccc2s1	-5.54%	–
Cc1c(CCC(=O)O)c(=O)oc2cc(OCc3ccccc3Br)ccc12	7.78%	–
COc1cc(/C=C2\CCn3c2nc2cc(C(=O)O)ccc2c3=O)ccc1OC(F)F	13.6%	–

— PubChem BioAssay (NCATS)
